Results taken from PubChem BioAssay (Tox21).
Records with an inconclusive call do not appear. Calls of active or inactive are those of the source. Calls follow the shape of the dose curve; as a rule, active = well fitted curve in the direction sought with a large enough effect in the repeat runs; inconclusive = weak or mixed curves; inactive = no such curve, though single readings can be large; an effect the other way counts as inactive or inconclusive.

Key:
[1] = Human pregnane X receptor (PXR) small molecule agonists, qHTS cell viability counter screen (AID 1346977); also: nearly all actives have a fitted effect of over 50% in size; also: potency is read from the fitted curve at half-maximal effect
How it was run: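 Readout is CellTiter-Fluor fluorescence from PXR-Luc HepG2 cells. Plated cells rested 5hr, then were treated with compounds for 24hr at 37C and 5% CO2, with reagent present during the last hour.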

[2] = Caspase-3/7 induction in HepG2 cells by small molecules, qHTS assay (AID 1346978); also: nearly all actives have a fitted effect of over 15% in size
How it was run: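 Wild-type HepG2 cells, 2,000/well, settled 5 hr at 37 C and 5% CO2, then compound-treated for 17 hr; caspase-3/7 activity read by luminescent Caspase-Glo 3/7 after 30 min at room temperature.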

[3] = Caspase-3/7 induction in CHO-K1 cells by small molecules, qHTS cell viability counter screen (AID 1346979); also: nearly all actives have a fitted effect of over 35% in size; also: potency is read from the fitted curve at half-maximal effect
How it was run: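 To flag cytotoxic compounds, treated CHO-K1 wild-type cells were given CellTiter-Fluor at 16hr and read fluorescently after 1hr at 37C; the caspase-3/7 luminescence was measured in these same wells.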

[4] = Caspase-3/7 induction in CHO-K1 cells by small molecules, qHTS assay (AID 1346980); also: nearly all actives have a fitted effect of over 15% in size
How it was run: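 Wild-type CHO-K1 cells exposed to compounds for 17hr at 37 C, 5% CO2. Caspase-3/7 activity then measured by Caspase-Glo 3/7 luminescence after 30min at room temperature.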

[5] = target: Nuclear receptor subfamily 1 group I member 2 (Homo sapiens) (UniProt O75469); assay: Human pregnane X receptor (PXR) small molecule agonists, qHTS assay (AID 1346982); also: nearly all actives have a fitted effect of over 35% in size; also: potency is read from the fitted curve at half-maximal effect
How it was run: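 HepG2 PXR-Luc reporter line, 5% charcoal-stripped FBS; 5 hr pre-incubation, compound (DMSO) 24 hr at 37 C/5% CO2; ONE-Glo 30 min RT; luminescence read-out.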

[6] = target: Nuclear receptor subfamily 1 group I member 2 (Rattus norvegicus) (UniProt Q9R1A7); assay: Rat pregnane X receptor (rPXR) activation by small molecules, qHTS assay (AID 1346983); settings: rPXR luciferase reporter cells, One-Glo luminescence, 24 h; max activation: active compounds read high; also: nearly all actives have a fitted effect of over 20% in size; also: potency is read from the fitted curve at half-maximal effect
How it was run: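 Cell-based rPXR activation assay: rPXR cells, 2,000 per well, rested 5hr at 37 C, then exposed to compounds in DMSO for 24 hr at 37 C. Luciferase activity read by One-Glo luminescence after 30 min at room temperature.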

[7] = target: Nuclear receptor subfamily 1 group I member 2 (Homo sapiens) (UniProt O75469); assay: CYP3A4 induction through human pregnane X receptor (PXR) by small molecules, qHTS assay (AID 1346984); also: nearly all actives have a fitted effect of over 40% in size
How it was run: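 HepG2-derived DPX-2 line carrying PXR plus a CYP3A4-promoter luciferase reporter; cells plated 5 hr, compound-exposed 24 hr at 37C. CYP3A4 activity probed with 3uM (final) Luciferin-IPA for 3hr, then luciferase read after One-Glo.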

[8] = target: Nuclear receptor subfamily 1 group I member 2 (Homo sapiens) (UniProt O75469); assay: Human pregnane X receptor (PXR) activation by small molecules, qHTS assay (AID 1346985); also: nearly all actives have a fitted effect of over 40% in size
How it was run: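 DPX-2 cells (HepG2 co-transfected with a PXR response element and a CYP3A4-promoter luciferase construct) were seeded at 2,000 per well, rested 5 hr at 37C, then exposed to DMSO-dissolved compounds for 24 hr. Activation was read as luciferase luminescence.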

[9] = target: Cytochrome P450 2D6 (Homo sapiens) (UniProt P10635); assay: Cytochrome P450 Family 2 Subfamily D Member 6 (CYP2D6) small molecule antagonists: luciferase reporter qHTS assay (AID 1671196); also: nearly all actives have a fitted effect of over 50% in size; also: potency is read from the fitted curve at half-maximal effect
How it was run: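 Luminogenic proluciferin substrate, CYP2D6 enzyme; 10 min RT preincubation with compound, NADPH regeneration system added, 1 h RT. Stop/detection reagent, 20 min RT, luminescence read (RLU). Signal proportional to CYP activity.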

[10] = target: Cytochrome P450 2C19 (Homo sapiens) (UniProt P33261); assay: Cytochrome P450 Family 2 Subfamily C Member 19 (CYP2C19) small molecule antagonists: luciferase reporter qHTS assay (AID 1671197); also: nearly all actives have a fitted effect of over 65% in size; also: potency is read from the fitted curve at half-maximal effect
How it was run: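 Compounds were tested on CYP2C19 activity via proluciferin conversion to luciferin. The 37C, 1 h reaction followed NADPH addition; detection reagent stopped it.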

[11] = target: Cytochrome P450 2C9 (Homo sapiens) (UniProt P11712); assay: Cytochrome P450 Family 2 Subfamily C Member 9 (CYP2C9) small molecule antagonists: luciferase reporter qHTS assay (AID 1671198); also: nearly all actives have a fitted effect of over 50% in size; also: potency is read from the fitted curve at half-maximal effect
How it was run: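 P450-Glo proluciferin substrate with CYP2C9 enzyme; 10 min RT preincubation, then NADPH regeneration 1 h at 37C; luciferin detection reagent 20 min RT, luminescence in relative luminescence units.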

[12] = target: Cytochrome P450 1A2 (Homo sapiens) (UniProt P05177); assay: Cytochrome P450 Family 1 Subfamily A Member 2 (CYP1A2) small molecule antagonists: luciferase reporter qHTS assay (AID 1671199); also: nearly all actives have a fitted effect of over 50% in size; also: potency is read from the fitted curve at half-maximal effect
How it was run: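 Luminescence readout (relative luminescence units) after luciferin detection reagent, 20 min RT. Preceded by 1 h room-temperature CYP1A2 reaction with NADPH regeneration solution following 10 min compound preincubation with enzyme and proluciferin substrate. Furafylline positive control.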

[13] = target: Voltage-gated inwardly rectifying potassium channel KCNH2 (Homo sapiens) (UniProt Q12809); assay: Human Ether-a-go-go-Related Gene (hERG) channel small molecule antagonists: fluorescence cell-based qHTS assay (AID 1671200); also: nearly all actives have a fitted effect of over 50% in size; also: potency is read from the fitted curve at half-maximal effect
How it was run: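 Measured: Tl+ flux via fluorescence (480/540 nm) in hERG-expressing U2OS cells after 1 h dye loading at room temperature.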

[14] = Caspase-3/7 induction in HepG2 cells by small molecules, qHTS cell viability counter screen (AID 1346981); also: nearly all actives have a fitted effect of over 30% in size; also: potency is read from the fitted curve at half-maximal effect
How it was run: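 Fluorescence read-out of live-cell protease activity (CellTiter-Fluor) after 1 hr with reagent. This was measured in the same wells as the caspase-3/7 luminescence, on HepG2 cells exposed to DMSO-dissolved compounds for 16 hr at 37 C.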

[15] = target: Cytochrome P450 3A4 (Homo sapiens) (UniProt P08684); assay: Cytochrome P450 Family 3 Subfamily A Member 4 (CYP3A4) small molecule antagonists: luciferase reporter qHTS assay (AID 1671201); also: nearly all actives have a fitted effect of over 50% in size; also: potency is read from the fitted curve at half-maximal effect
How it was run: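 Setup: enzyme-substrate mix, compound pin transfer, 10 min RT. Reaction: NADPH regeneration solution, 1 h RT. Readout: detection reagent stops turnover, luminescence measured after 20 min, expressed in relative luminescence units.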
% is scaled to controls: 0 for no effect and ±100 for the full control effect.

Cytochrome P450 3A4 (Homo sapiens), sequence (P08684 whole entry, looked up): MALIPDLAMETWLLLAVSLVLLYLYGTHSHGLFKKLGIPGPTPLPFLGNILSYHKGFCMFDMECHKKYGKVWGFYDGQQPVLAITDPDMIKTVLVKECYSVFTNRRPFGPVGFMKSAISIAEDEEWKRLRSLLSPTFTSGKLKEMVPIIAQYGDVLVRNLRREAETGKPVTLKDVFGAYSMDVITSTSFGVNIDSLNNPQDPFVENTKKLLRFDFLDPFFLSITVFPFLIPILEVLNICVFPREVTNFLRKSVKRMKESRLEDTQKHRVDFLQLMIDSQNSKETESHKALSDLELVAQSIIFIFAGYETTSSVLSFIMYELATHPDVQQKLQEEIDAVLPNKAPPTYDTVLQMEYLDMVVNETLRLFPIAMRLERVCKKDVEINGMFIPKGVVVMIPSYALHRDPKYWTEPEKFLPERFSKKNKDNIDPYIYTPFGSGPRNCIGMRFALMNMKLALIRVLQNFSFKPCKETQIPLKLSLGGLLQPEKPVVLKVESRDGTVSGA
Cytochrome P450 2C9 (Homo sapiens), sequence (P11712 whole entry, looked up): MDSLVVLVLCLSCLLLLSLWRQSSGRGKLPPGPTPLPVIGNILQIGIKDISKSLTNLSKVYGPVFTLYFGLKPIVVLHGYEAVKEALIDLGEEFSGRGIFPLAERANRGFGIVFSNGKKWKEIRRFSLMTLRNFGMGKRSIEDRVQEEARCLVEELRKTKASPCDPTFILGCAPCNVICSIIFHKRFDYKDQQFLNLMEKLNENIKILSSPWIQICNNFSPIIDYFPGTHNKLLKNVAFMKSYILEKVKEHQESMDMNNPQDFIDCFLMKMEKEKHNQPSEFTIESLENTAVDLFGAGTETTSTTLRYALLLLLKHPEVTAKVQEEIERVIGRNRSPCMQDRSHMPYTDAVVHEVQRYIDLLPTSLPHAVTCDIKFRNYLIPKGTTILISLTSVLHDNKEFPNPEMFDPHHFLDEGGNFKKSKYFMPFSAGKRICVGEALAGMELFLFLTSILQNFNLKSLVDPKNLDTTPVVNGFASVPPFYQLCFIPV
Cytochrome P450 1A2 (Homo sapiens), sequence (P05177 whole entry, looked up): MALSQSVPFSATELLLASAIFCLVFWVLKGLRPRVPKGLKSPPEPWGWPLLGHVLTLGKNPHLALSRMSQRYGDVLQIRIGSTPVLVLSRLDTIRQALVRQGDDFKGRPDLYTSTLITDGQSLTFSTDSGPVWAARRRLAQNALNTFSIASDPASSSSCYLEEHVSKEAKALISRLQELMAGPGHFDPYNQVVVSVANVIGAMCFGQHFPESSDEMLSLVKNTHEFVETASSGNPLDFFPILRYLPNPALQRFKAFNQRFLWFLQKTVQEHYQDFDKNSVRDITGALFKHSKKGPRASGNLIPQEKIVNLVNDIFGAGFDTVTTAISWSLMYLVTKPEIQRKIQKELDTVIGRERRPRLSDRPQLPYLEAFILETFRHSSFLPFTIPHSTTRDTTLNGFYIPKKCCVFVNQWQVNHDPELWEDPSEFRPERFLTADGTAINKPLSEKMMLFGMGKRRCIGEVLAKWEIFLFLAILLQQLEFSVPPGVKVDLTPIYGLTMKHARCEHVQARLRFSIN
Nuclear receptor subfamily 1 group I member 2 (Rattus norvegicus), sequence (Q9R1A7 whole entry, looked up): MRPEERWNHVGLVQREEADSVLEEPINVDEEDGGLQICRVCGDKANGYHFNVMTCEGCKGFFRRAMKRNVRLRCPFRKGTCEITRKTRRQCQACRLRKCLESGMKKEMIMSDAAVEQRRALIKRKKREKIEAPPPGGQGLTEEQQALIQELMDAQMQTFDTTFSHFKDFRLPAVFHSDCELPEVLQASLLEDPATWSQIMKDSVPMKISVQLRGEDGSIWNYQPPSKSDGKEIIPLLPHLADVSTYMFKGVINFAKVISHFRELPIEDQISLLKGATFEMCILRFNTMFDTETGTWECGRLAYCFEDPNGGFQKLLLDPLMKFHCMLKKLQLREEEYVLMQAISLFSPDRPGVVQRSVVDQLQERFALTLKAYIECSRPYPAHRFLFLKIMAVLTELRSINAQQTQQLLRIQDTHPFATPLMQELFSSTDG
Cytochrome P450 2C19 (Homo sapiens), sequence (P33261 whole entry, looked up): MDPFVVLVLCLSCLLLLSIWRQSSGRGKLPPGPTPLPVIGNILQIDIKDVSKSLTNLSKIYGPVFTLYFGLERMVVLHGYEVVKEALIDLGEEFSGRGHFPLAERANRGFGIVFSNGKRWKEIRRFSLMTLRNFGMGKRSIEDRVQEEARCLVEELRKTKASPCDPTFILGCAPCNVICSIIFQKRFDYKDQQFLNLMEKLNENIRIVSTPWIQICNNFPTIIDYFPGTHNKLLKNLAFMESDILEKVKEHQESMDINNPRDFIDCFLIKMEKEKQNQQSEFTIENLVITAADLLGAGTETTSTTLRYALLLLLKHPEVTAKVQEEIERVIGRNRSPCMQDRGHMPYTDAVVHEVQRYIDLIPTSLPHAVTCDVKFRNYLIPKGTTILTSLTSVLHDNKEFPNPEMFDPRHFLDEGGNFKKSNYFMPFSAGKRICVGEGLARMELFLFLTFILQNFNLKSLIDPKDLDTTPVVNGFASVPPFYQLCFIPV
Nuclear receptor subfamily 1 group I member 2 (Homo sapiens), sequence (O75469 whole entry, looked up): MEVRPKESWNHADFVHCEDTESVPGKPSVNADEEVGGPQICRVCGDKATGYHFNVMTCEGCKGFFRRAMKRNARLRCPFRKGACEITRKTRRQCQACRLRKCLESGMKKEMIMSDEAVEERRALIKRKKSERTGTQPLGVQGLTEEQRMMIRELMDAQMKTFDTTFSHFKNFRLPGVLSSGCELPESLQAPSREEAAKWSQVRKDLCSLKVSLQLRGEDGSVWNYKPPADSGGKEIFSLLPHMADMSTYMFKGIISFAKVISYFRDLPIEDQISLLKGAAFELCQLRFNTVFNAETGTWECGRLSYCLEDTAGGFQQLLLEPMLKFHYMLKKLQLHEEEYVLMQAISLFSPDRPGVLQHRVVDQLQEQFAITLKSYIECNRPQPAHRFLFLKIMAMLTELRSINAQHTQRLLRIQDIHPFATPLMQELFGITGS
Voltage-gated inwardly rectifying potassium channel KCNH2 (Homo sapiens), sequence (Q12809 whole entry, looked up): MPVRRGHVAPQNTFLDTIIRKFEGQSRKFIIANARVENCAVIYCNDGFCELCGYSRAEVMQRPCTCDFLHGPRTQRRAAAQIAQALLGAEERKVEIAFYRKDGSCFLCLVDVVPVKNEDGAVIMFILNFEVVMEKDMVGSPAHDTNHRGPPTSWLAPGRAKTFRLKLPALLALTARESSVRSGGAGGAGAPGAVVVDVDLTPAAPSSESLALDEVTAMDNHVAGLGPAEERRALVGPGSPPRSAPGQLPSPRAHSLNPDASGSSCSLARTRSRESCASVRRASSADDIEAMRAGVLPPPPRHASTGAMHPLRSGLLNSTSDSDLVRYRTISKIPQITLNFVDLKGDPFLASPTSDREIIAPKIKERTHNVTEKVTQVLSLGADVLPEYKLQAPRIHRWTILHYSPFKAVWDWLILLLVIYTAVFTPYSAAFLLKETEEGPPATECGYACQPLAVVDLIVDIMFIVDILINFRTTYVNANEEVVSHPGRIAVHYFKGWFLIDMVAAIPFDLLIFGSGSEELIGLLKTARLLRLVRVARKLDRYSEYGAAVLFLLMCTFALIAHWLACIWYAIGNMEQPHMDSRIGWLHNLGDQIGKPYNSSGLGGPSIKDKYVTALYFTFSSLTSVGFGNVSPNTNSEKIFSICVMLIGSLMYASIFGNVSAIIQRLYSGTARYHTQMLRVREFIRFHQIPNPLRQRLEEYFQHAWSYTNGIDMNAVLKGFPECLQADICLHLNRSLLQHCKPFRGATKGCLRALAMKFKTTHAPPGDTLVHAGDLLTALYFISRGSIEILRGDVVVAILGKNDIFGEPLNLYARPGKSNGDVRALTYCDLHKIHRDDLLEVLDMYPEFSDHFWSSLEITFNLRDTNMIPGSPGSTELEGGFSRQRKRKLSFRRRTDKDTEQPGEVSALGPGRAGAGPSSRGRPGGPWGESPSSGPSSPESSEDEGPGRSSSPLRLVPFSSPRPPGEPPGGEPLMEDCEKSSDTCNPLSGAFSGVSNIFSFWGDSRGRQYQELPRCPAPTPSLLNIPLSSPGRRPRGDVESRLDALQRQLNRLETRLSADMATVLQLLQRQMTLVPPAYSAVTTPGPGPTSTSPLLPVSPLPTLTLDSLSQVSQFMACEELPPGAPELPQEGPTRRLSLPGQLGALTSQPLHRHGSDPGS
Cytochrome P450 2D6 (Homo sapiens), sequence (P10635 whole entry, looked up): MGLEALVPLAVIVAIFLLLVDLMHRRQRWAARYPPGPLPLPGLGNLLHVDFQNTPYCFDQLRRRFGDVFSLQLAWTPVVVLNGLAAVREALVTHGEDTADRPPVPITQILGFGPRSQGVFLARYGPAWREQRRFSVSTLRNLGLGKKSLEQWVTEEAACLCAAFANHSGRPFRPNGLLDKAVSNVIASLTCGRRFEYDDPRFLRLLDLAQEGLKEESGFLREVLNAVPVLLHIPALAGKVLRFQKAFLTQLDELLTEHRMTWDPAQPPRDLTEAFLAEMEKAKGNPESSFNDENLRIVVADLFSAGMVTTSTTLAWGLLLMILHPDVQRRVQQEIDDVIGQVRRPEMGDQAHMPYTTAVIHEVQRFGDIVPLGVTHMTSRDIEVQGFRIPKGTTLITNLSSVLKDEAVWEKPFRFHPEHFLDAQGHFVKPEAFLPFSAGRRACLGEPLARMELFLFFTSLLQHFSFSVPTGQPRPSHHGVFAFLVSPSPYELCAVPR

CCCCC1=NC2(CCCC2)C(=O)N1Cc1ccc(-c2ccccc2-c2nn[nH]n2)cc1
inactive: Potency [1] | Potency [2] | Potency [4] | Potency [5] | max activation [6] -1.35% | Potency [7] | Potency [8] | Potency [9] | Potency [10] | Potency [12] | Potency [13]
active: Potency [3] 29.8 µM | Potency [11] 17.4 µM

CCOc1ccc(N=Nc2ccc(/C=C/c3ccc(N=Nc4ccc(OCC)cc4)cc3S(=O)(=O)O)c(S(=O)(=O)O)c2)cc1
inactive: Potency [2] | Potency [4] | Potency [5] | Potency [10] | Potency [13] | Potency [15]
active: Potency [1] 47.8 µM | Potency [3] 38 µM | Potency [14] 42.6 µM | Potency [12] 27.8 µM

CCOC(=O)C(F)(F)F
inactive: Potency [1] | Potency [2] | Potency [3] | Potency [4] | Potency [14] | Potency [10] | Potency [11] | Potency [13] | Potency [15]

COc1ccc2cccc(CCNC(C)=O)c2c1
active: Potency [10] 34.7 µM | Potency [11] 15.5 µM | Potency [12] 4.9 µM
inactive: Potency [1] | Potency [2] | Potency [3] | Potency [4] | Potency [14] | Potency [9] | Potency [13]

CCCCO
inactive: Potency [1] | Potency [2] | Potency [3] | Potency [4] | Potency [14] | max activation [6] -3.27% | Potency [13]

O=C(O)c1ccc(S(=O)(=O)O)cc1C(=O)O
inactive: Potency [1] | Potency [2] | Potency [3] | Potency [4] | Potency [9] | Potency [11] | Potency [12] | Potency [13] | Potency [15]

Nc1cccc([N+](=O)[O-])c1
active: Potency [10] 69.5 µM | Potency [12] 39.1 µM
inactive: Potency [1] | Potency [2] | Potency [3] | Potency [4] | Potency [14] | Potency [13] | Potency [15]

O=C(CS)Nc1ccccc1
inactive: Potency [1] | Potency [2] | Potency [3] | Potency [4] | Potency [14] | Potency [5] | Potency [13]
active: Potency [10] 8.71 µM

CCCCc1nc2cccnc2n1Cc1ccc(-c2ccccc2-c2nnn[nH]2)cc1
inactive: Potency [1] | Potency [2] | Potency [4] | Potency [9] | Potency [10] | Potency [13]
active: Potency [3] 48.6 µM | Potency [5] 61.1 µM | Potency [11] 0.356 µM | Potency [12] 44.8 µM

CCC(=O)O[C@]1(C(=O)CCl)[C@@H](C)C[C@H]2[C@@H]3CCC4=CC(=O)C=C[C@]4(C)[C@@]3(F)[C@@H](O)C[C@@]21C
active: Potency [6] 2.24 µM | Potency [9] 15.5 µM
inactive: Potency [1] | Potency [2] | Potency [3] | Potency [4] | Potency [14] | Potency [12] | Potency [13]

COc1ccc(C(=O)Nc2nc3ccccc3c(NCc3ccccc3)c2C#N)cc1
active: Potency [3] 19.3 µM | Potency [5] 7.7 µM | Potency [10] 17.8 µM | Potency [11] 2 µM | Potency [12] 15.9 µM | Potency [15] 4.48 µM
inactive: Potency [1] | Potency [2] | Potency [4] | Potency [9]

CC(=O)[O][Al]
inactive: Potency [1] | Potency [2] | Potency [3] | Potency [4] | Potency [14] | Potency [13]

Nc1ccc(S(=O)(=O)Nc2ccccc2)cc1
inactive: Potency [1] | Potency [2] | Potency [3] | Potency [4] | Potency [14] | max activation [6] -5.46% | Potency [7] | Potency [8] | Potency [12] | Potency [13]

C=CC1CC2C=CC1C2 (stereo not drawn)
inactive: Potency [1] | Potency [2] | Potency [3] | Potency [4] | Potency [14] | Potency [9] | Potency [11] | Potency [12] | Potency [13] | Potency [15]

Nc1ccc([N+](=O)[O-])c(C(F)(F)F)c1
inactive: Potency [1] | Potency [2] | Potency [4] | Potency [9] | Potency [13] | Potency [15]
active: Potency [3] 29.8 µM | Potency [12] 11 µM

C[C@@H]1C[C@H]2[C@@H]3CCC4=CC(=O)C=C[C@]4(C)[C@@]3(F)[C@@H](O)C[C@]2(C)[C@@]1(O)C(=O)COC(=O)c1ccncc1
inactive: Potency [1] | Potency [2] | Potency [3] | Potency [4] | Potency [14] | Potency [12] | Potency [13]
active: Potency [10] 17.4 µM | Potency [11] 7.76 µM

O=C(O)c1ccccc1Cl
inactive: Potency [1] | Potency [2] | Potency [3] | Potency [4] | Potency [14] | Potency [5] | Potency [10] | Potency [13] | Potency [15]

CCCCc1ncc(/C=C(\Cc2cccs2)C(=O)O)n1Cc1ccc(C(=O)O)cc1
inactive: Potency [1] | Potency [2] | Potency [3] | Potency [4] | Potency [14] | max activation [6] -2.02% | Potency [10] | Potency [13]

CC(C)O.CC(C)O.CCOC(=O)/C=C(\C)O.CCOC(=O)/C=C(\C)O.[Ti]
inactive: Potency [1] | Potency [2] | Potency [3] | Potency [4] | Potency [14] | Potency [13]

CC(=O)c1ccc2c(c1)N(CCCN1CCC(CCO)CC1)c1ccccc1S2
inactive: Potency [2] | Potency [4] | max activation [6] -2.34% | Potency [8]
active: Potency [1] 26.6 µM | Potency [3] 29.8 µM | Potency [13] 3.01 µM

CNC(=O)CN(CCN(CCN(CC(=O)[O-])CC(=O)NC)CC(=O)[O-])CC(=O)[O-].O.[Gd+3]
inactive: Potency [1] | Potency [2] | Potency [3] | Potency [4] | Potency [14] | Potency [5] | Potency [10] | Potency [11] | Potency [12] | Potency [13] | Potency [15]

CC1=CCCC(C)(C)C12CCC(C)O2 (stereo not drawn)
inactive: Potency [1] | Potency [2] | Potency [3] | Potency [4] | Potency [14] | Potency [10] | Potency [13]
active: Potency [5] 54.5 µM | Potency [11] 79.6 µM | Potency [15] 79.6 µM
